In PubChem BioAssay AID630 (Emory University Molecular Libraries Screening Center, 2007):
In all, about 88,000 compounds went through this assay and about 260 (0.3%) were called active.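 Rule for the calls: active = compounds that reduce the energy-transfer binding signal between the protein and its labelled peptide by more than half; inactive = the rest.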 This excerpt belongs to a sample that is enriched for actives.

The compounds below were run against Mothers against decapentaplegic homolog 3 (Homo sapiens) (UniProt P84022) (assay: blockers of Smad3 binding to FoxH1 – biochemical, TR-FRET, primary screen (AID 630;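 note: 0% = Smad3 plus labelled peptide maximal FRET and 100% = peptide-only background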)). Conditions: TR-FRET Smad3/Dy647-FoxH1 peptide binding, europium anti-His; at 25 µM; active compounds read high.
Chain of Mothers against decapentaplegic homolog 3 (Homo sapiens) (P84022 whole entry, looked up): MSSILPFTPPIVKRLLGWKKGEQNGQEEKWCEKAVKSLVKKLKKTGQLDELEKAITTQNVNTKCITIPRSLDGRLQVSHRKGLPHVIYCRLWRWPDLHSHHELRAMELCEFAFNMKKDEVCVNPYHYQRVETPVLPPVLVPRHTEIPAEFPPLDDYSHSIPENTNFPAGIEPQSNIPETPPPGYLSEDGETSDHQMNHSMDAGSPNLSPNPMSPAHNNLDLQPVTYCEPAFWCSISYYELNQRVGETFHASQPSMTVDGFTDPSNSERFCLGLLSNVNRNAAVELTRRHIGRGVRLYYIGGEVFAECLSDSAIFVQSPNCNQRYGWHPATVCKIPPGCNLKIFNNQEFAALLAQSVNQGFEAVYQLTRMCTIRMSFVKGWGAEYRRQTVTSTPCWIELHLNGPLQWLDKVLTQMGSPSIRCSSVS
With `Cc1ccc(S(=O)(=O)O[C@H]2CN3CCC2CC3)cc1` the inhibition was 67.3% (active).
For `O=C1C[C@@H]2OCC=C3CN4CC[C@]56c7ccccc7N1[C@H]5[C@H]2[C@H]3C[C@H]46` (tested in a mixture with another compound), the inhibition was -5.82% (inactive).
In the case of `CC[C@@](O)(C(=O)O)c1cc2n(c(=O)c1CO)Cc1cc3ccccc3nc1-2`, the inhibition is reported as -1.51% (inactive).
In the case of `C=C[C@@H]1CN2CC[C@H]1C[C@@H]2[C@H](O)c1ccnc2ccccc12`, the inhibition is reported as -9.04% (inactive).
In the case of `c1cc2c(cc1CCNC1CCCCCC1)OCO2`, the inhibition is reported as -10.4% (inactive).
